Measurements reported in PubChem BioAssay (NCATS).
Results filed as inconclusive are left out. Active and inactive are the calls of the source. The call rests on the fitted dose curve; in most records, active means well fitted curve in the direction sought with a large enough effect; inconclusive means small, poorly fitted or top-dose-only effect, or another doubt; inactive means no such curve, though single readings can be large; an effect the other way counts as inactive or inconclusive. Non-standard residues stand in square brackets, D forms with d. Residues, ends and D or L forms follow the SMILES beside them. *: point of attachment. Nva = CCC[C@H](N)C(=O)O; Cbz = O=C(OCc1ccccc1)*

Legend:
[1] = qHTS of pediatric cancer cell lines to identify multiple opportunities for drug repurposing: Primary screen for MG 63 (6-TG R) cells (AID 1347105); further: nearly all actives have a fitted effect of over 50% in size; further: potency means the concentration at half of the fitted maximal effect
In short: (§1)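 Phenotypic viability qHTS, 48 h compound exposure, CellTiter-Glo luminescence read-out; multi-concentration dosing so that potency and efficacy derive directly from the primary screen's curves.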

[2] = qHTS of pediatric cancer cell lines to identify multiple opportunities for drug repurposing: Primary screen for control Hh wild type fibroblast cells (AID 1347106); further: nearly all actives have a fitted effect of over 55% in size; further: potency means the concentration at half of the fitted maximal effect;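 on activity change, negative = cytotoxic: a drop in luminescence marks cytotoxicity and a rise apparent proliferation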
In short: (§2)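 Cells (500-1,000/well) in growth media were settled 5 h at 37 degrees C, then given compounds for 48 h. Viability was read as CellTiter-Glo luminescence. Primary runs used MIPE at 11 points (0.78 nM-46 µM) and NPC at 8 points (0.59 nM-46 µM); follow-ups used 11 points.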

[3] = qHTS of pediatric cancer cell lines to identify multiple opportunities for drug repurposing: Primary screen for Rh30 cells (AID 1347107); further: nearly all actives have a fitted effect of over 75% in size; further: potency means the concentration at half of the fitted maximal effect
In short: as §2

[4] = qHTS of pediatric cancer cell lines to identify multiple opportunities for drug repurposing: Primary screen for Rh41 cells (AID 1347108); further: nearly all actives have a fitted effect of over 70% in size; further: potency means the concentration at half of the fitted maximal effect;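 on activity change, negative = cytotoxic: luminescence drop marks cytotoxic hits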
In short: as §1

[5] = qHTS of pediatric cancer cell lines to identify multiple opportunities for drug repurposing: Confirmatory screen for NB1643 cells (AID 1347109); further: nearly all actives have a fitted effect of over 45% in size; further: potency means the concentration at half of the fitted maximal effect
In short: as §2

[6] = qHTS of pediatric cancer cell lines to identify multiple opportunities for drug repurposing: Confirmatory screen for SK-N-MC cells (AID 1347111);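 further: cells exposed to compound for 48 h before the readout; nearly all actives have a fitted effect of over 70% in size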; further: potency means the concentration at half of the fitted maximal effect
In short: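 Metabolically active cells were quantified by ATP-dependent luminescence (CellTiter-Glo, 15 min at room temperature) following 48 h treatment. Cells had been plated at 500-1,000 per well and settled for 5 h beforehand.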

[7] = qHTS of pediatric cancer cell lines to identify multiple opportunities for drug repurposing: Confirmatory screen for LAN-5 cells (AID 1347113); further: nearly all actives have a fitted effect of over 65% in size; further: potency means the concentration at half of the fitted maximal effect
In short: as §2

[8] = qHTS of pediatric cancer cell lines to identify multiple opportunities for drug repurposing: Confirmatory screen for DAOY cells (AID 1347114); further: nearly all actives have a fitted effect of over 65% in size; further: potency means the concentration at half of the fitted maximal effect
In short: (§3)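 Viability measured as metabolically active cells via CellTiter-Glo luminescence following 48 hours of compound exposure, 11-point dilutions in confirmatory testing. 500-1,000 cells/well plated 5 hours before dosing; controls were DMSO and 2.3 µM bortezomib.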

[9] = qHTS of pediatric cancer cell lines to identify multiple opportunities for drug repurposing: Confirmatory screen for SJ-GBM2 cells (AID 1347116); further: nearly all actives have a fitted effect of over 60% in size; further: potency means the concentration at half of the fitted maximal effect
In short: as §3

[10] = qHTS of pediatric cancer cell lines to identify multiple opportunities for drug repurposing: Confirmatory screen for BT-37 cells (AID 1347117); details: BT-37 pediatric cancer cells, viability; activity change, negative = cytotoxic: at 45.9 µM (top of the series); further: nearly all actives have a fitted effect of over 55% in size; further: potency means the concentration at half of the fitted maximal effect
In short: as §2

[11] = qHTS of pediatric cancer cell lines to identify multiple opportunities for drug repurposing: Confirmatory screen for TC32 cells (AID 1347118);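 further: cells exposed to compound for 48 h before the read; nearly all actives have a fitted effect of over 65% in size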; further: potency means the concentration at half of the fitted maximal effect
In short: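 qHTS, TC32, 48 h drug treatment, CellTiter-Glo luminescence as a proxy for metabolically active cells; primary top concentration 46 µM (MIPE 11-pt, NPC 8-pt); confirmatory 11-pt.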

[12] = qHTS of pediatric cancer cell lines to identify multiple opportunities for drug repurposing: Confirmatory screen for U-2 OS cells (AID 1347122); further: nearly all actives have a fitted effect of over 65% in size; further: potency means the concentration at half of the fitted maximal effect
In short: as §2

[13] = qHTS of pediatric cancer cell lines to identify multiple opportunities for drug repurposing: Confirmatory screen for Rh41 cells (AID 1347123); further: nearly all actives have a fitted effect of over 60% in size; further: potency means the concentration at half of the fitted maximal effect
In short: as §2

[14] = qHTS of pediatric cancer cell lines to identify multiple opportunities for drug repurposing: Confirmatory screen for RD cells (AID 1347124); further: potency means the concentration at half of the fitted maximal effect
In short: as §2

[15] = qHTS of pediatric cancer cell lines to identify multiple opportunities for drug repurposing: Confirmatory screen for Rh18 cells (AID 1347125); further: nearly all actives have a fitted effect of over 55% in size; further: potency means the concentration at half of the fitted maximal effect
In short: as §2

[16] = qHTS of pediatric cancer cell lines to identify multiple opportunities for drug repurposing: Confirmatory screen for BT-12 cells (AID 1347112); further: nearly all actives have a fitted effect of over 55% in size; further: potency means the concentration at half of the fitted maximal effect
In short: as §2

[17] = qHTS of pediatric cancer cell lines to identify multiple opportunities for drug repurposing: Confirmatory screen for MG 63 (6-TG R) cells (AID 1347119); further: nearly all actives have a fitted effect of over 55% in size; further: potency means the concentration at half of the fitted maximal effect
In short: as §2

[18] = qHTS of pediatric cancer cell lines to identify multiple opportunities for drug repurposing: Confirmatory screen for A673 cells (AID 1347110); further: potency means the concentration at half of the fitted maximal effect
In short: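 Forty-eight-hour viability assay. Follow-up compounds ran at 11-point dilutions; positive control bortezomib at 2.3 uM final, neutral control DMSO.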

[19] = qHTS of pediatric cancer cell lines to identify multiple opportunities for drug repurposing: Confirmatory screen for NB-EBc1 cells (AID 1347115);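 further: potency means the concentration at half of the fitted maximal effect; cells exposed to compound for 48 h before the viability read; nearly all actives have a fitted effect of over 45% in size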
In short: as §2

[20] = qHTS of pediatric cancer cell lines to identify multiple opportunities for drug repurposing: Confirmatory screen for control Hh wild type fibroblast cells (AID 1347121); further: nearly all actives have a fitted effect of over 70% in size
In short: as §2

Measured: Potency

Cc1ccc([N+](=O)[O-])cc1S(=O)(=O)N(C)N=Cc1cnc2ccc(Br)cn12
active: [1] 18.7 µM | [4] 0.0662 µM | [5] 0.165 µM | [6] 1.04 µM | [7] 0.522 µM | [8] 0.329 µM | [9] 0.465 µM | [10] 0.329 µM | [11] 0.293 µM | [12] 7.37 µM | [13] 0.329 µM | [14] 4.65 µM | [15] 1.31 µM
inactive: [2] | [3]

CN(C)c1ccc(C(=O)NCCCCCCC(=O)NO)cc1
active: [1] 2.35 µM | [2] 3.72 µM | [3] 2.35 µM | [4] 0.935 µM | [5] 1.17 µM | [6] 1.04 µM | [16] 13.1 µM | [7] 1.85 µM | [8] 3.29 µM | [10] 1.65 µM | [11] 1.65 µM | [17] 1.47 µM | [12] 1.47 µM | [13] 1.17 µM | [14] 2.33 µM | [15] 1.47 µM

COC(=O)[C@@H]1[C@H]2C[C@@H]3c4[nH]c5ccccc5c4CCN3C[C@@H]2CC[C@@H]1O
not listed: [16] | [19] | [20]
inactive: all other assays above

CC(C)(C)c1nc2c3cc[nH]c(=O)c3c3cc(F)ccc3c2[nH]1
inactive: [1] | [2] | [3] | [4]

CC(C)(O)Cn1c(NC(=O)c2ccc(-c3cn[nH]c3)s2)nc2cc(CN3CCOCC3)ccc21
inactive: [3]
active: [1] 3.72 µM | [2] 6.62 µM | [4] 1.18 µM | [5] 0.329 µM | [18] 1.17 µM | [6] 1.31 µM | [7] 1.04 µM | [8] 2.61 µM | [19] 1.04 µM | [9] 1.17 µM | [10] 0.737 µM | [11] 1.31 µM | [17] 1.17 µM | [12] 1.17 µM | [13] 0.585 µM | [14] 0.827 µM | [15] 1.31 µM

CC(C)C[C@H](NC(=O)[C@@H](NC(=O)c1cccc(-c2ccccc2)n1)[C@@H](C)O)B(O)O
active: [1] 0.0296 µM | [2] 0.209 µM | [3] 0.372 µM | [4] 0.0935 µM | [5] 0.0827 µM | [18] 0.0737 µM | [6] 0.0147 µM | [7] 0.0369 µM | [8] 0.0369 µM | [19] 0.0585 µM | [9] 0.0465 µM | [10] 0.0737 µM | [11] 0.0585 µM | [17] 0.0165 µM | [12] 0.0369 µM | [13] 0.0737 µM | [14] 0.0522 µM | [15] 0.0827 µM

CC[C@H]1OC(=O)[C@H](C)[C@@H](O[C@H]2C[C@@](C)(OC)[C@@H](O)[C@H](C)O2)[C@H](C)[C@@H](O[C@@H]2O[C@@H](C)C[C@H](N(C)C)[C@@H]2O)[C@](C)(O)C[C@@H](C)C(=O)[C@H](C)[C@@H](O)[C@]1(C)O
inactive: [1] | [2] | [3] | [4]

C[C@H](O)[C@@H]1C(=O)N2C(C(=O)O)=C(S[C@@H]3CN[C@H](CNS(N)(=O)=O)C3)[C@@H](C)[C@@H]12
inactive: [1] | [2] | [3] | [4]

O=C(C=CC#Cc1cccc(NS(=O)(=O)c2ccccc2)c1)NO
inactive: [2]
active: [1] 5.9 µM | [3] 11.8 µM | [4] 2.96 µM | [5] 2.33 µM | [18] 1.65 µM | [6] 0.414 µM | [7] 2.61 µM | [8] 7.37 µM | [9] 4.65 µM | [10] 2.61 µM | [11] 0.737 µM | [17] 2.61 µM | [12] 0.928 µM | [13] 1.65 µM | [14] 5.22 µM | [15] 2.33 µM

CC(=O)N1CCN(c2ccc(OCc3nn(C)c(C)c3-c3cccc4c(CCCOc5cccc6ccccc56)c(C(=O)O)n(Cc5cccnc5)c34)cc2)CC1
active: [1] 14.8 µM | [2] 0.526 µM | [3] 4.69 µM | [4] 0.743 µM | [6] 20.8 µM
inactive: [5] | [16] | [10] | [17] | [20] | [12] | [14] | [15]

CCc1ccc(C(=O)Nc2cc(CN3CCN(C)CC3)cc(C(F)(F)F)c2)cc1C#Cc1cnc2ccnn2c1
active: [1] 18.7 µM | [3] 14.8 µM | [4] 9.35 µM
inactive: [2]

CCC[C@@H](C=O)NC(=O)[C@H](CC(C)C)NC(=O)[C@H](CC(C)C)NC(=O)OCc1ccccc1 (Cbz-Leu-Leu-[Nva]-aldehyde)
active: [1] 0.935 µM | [2] 5.26 µM | [3] 4.69 µM | [4] 2.35 µM | [5] 1.65 µM | [18] 1.17 µM | [6] 0.414 µM | [7] 1.47 µM | [8] 1.17 µM | [9] 2.08 µM | [10] 1.17 µM | [11] 1.47 µM | [17] 0.827 µM | [12] 2.61 µM | [13] 1.04 µM | [14] 1.31 µM | [15] 3.69 µM

CC(Oc1ccc(O)cc1)(P(=O)(O)O)P(=O)(O)O
inactive: [1] | [2] | [3] | [4]

Cc1cnc(Nc2ccc(CN3CCOCC3)cc2)nc1Nc1cccc(S(=O)(=O)NC(C)(C)C)c1
active: [1] 3.72 µM | [2] 11.8 µM | [3] 6.62 µM | [4] 3.32 µM | [5] 5.85 µM | [6] 5.22 µM | [7] 14.7 µM | [19] 10.4 µM | [10] 4.65 µM | [11] 3.29 µM | [17] 4.14 µM | [12] 4.65 µM | [13] 5.22 µM | [15] 9.27 µM

CCOC(=O)C=C[C@H](C[C@@H]1CCNC1=O)NC(=O)[C@@H](CC(=O)[C@@H](NC(=O)c1cc(C)on1)C(C)C)Cc1ccc(F)cc1
inactive: [1] | [2] | [3] | [4]

COc1cc(C[C@@H](CO)[C@H](CO)Cc2ccc(O)c(OC)c2)ccc1O
inactive: [5] | [10] | [17] | [15]
active: [1] 0.935 µM | [2] 0.418 µM | [3] 0.469 µM | [4] 0.935 µM | [6] 8.27 µM | [11] 9.27 µM | [14] 16.5 µM

Cc1cnc(Nc2ccc(N3CCN(C)CC3)cc2)nc1Nc1cccc(S(=O)(=O)NC(C)(C)C)c1
active: [1] 7.43 µM | [2] 16.6 µM | [3] 5.9 µM | [4] 5.9 µM | [5] 4.65 µM | [18] 4.65 µM | [6] 3.29 µM | [16] 16.5 µM | [7] 7.37 µM | [8] 18.5 µM | [10] 5.85 µM | [11] 2.33 µM | [17] 2.93 µM | [13] 3.29 µM | [14] 7.37 µM | [15] 2.93 µM

CC(=O)OCC(=O)[C@@]1(O)CC[C@H]2[C@@H]3CCC4=CC(=O)CC[C@]4(C)[C@@H]3C(=O)C[C@@]21C
inactive: [1] | [2] | [3] | [4]

CCN(CC)Cc1ccc2cc(COC(=O)Nc3ccc(C(=O)NO)cc3)ccc2c1
active: [1] 4.69 µM | [2] 14.8 µM | [3] 4.69 µM | [4] 0.935 µM
not listed: [14] | [15] | [18] | [19] | [20]
inactive: all other assays above

O=C1c2c(O)cccc2[C@@H]([C@@H]2O[C@H](CO)[C@@H](O)[C@H](O)[C@H]2O)c2cc(CO)cc(O)c21
inactive: [1] | [2] | [3] | [4] | [5] | [7] | [8] | [20] | [13]

Cc1coc2c1C(=O)C(=O)c1c-2ccc2c(C)cccc12
inactive: [1] | [2] | [3] | [4]

CCN(CC)CCNC(=O)c1c(C)[nH]c(C=C2C(=O)Nc3ccc(F)cc32)c1C
active: [1] 13.6 µM | [2] 17.1 µM | [3] 27 µM | [4] 13.6 µM | [5] 10.7 µM | [16] 33.9 µM | [7] 10.7 µM | [8] 17 µM | [17] 13.5 µM | [12] 24 µM | [13] 7.59 µM | [14] 15.1 µM | [15] 26.9 µM

C=CC(=O)Nc1cccc(Nc2nc(NC3CCC(N(C)C)CC3)nc3c2ncn3C(C)C)c1 (stereo not given)
active: [1] 0.469 µM | [2] 2.35 µM | [4] 0.0209 µM | [5] 0.414 µM | [6] 2.61 µM | [16] 1.17 µM | [7] 0.827 µM | [8] 3.29 µM | [9] 4.65 µM | [10] 0.827 µM | [11] 0.657 µM | [17] 3.69 µM | [12] 5.22 µM | [13] 0.414 µM | [14] 0.737 µM | [15] 0.657 µM
inactive: [3]

O=S(=O)(O)CCSSCCS(=O)(=O)O
not listed: [16] | [19] | [20]
inactive: all other assays above
